# Results: article PMC7862700, “An all-to-all approach to the identification of sequence-specific readers for epigenetic DNA modifications on cytosine”
# How the values were obtained:
# Test in all cases: DAPPL (digital affinity profiling via proximity ligation, sequencing); 10 mM Tris-HCl pH 7.5, 50 mM NaCl, 1 mM DTT, 4% glycerol, room temperature, 30 min; GST-TFs on glutathione beads, 16-mer random dsDNA library, 0.1% formaldehyde crosslink after washing; high values mean tight binding
# FLI1 = biological target: T1, FLI1 (Homo sapiens, UniProt Q01543 1-452); details: protein: recombinant; tags: N-terminal GST; dsDNA, one strand shown
# T1 sequence: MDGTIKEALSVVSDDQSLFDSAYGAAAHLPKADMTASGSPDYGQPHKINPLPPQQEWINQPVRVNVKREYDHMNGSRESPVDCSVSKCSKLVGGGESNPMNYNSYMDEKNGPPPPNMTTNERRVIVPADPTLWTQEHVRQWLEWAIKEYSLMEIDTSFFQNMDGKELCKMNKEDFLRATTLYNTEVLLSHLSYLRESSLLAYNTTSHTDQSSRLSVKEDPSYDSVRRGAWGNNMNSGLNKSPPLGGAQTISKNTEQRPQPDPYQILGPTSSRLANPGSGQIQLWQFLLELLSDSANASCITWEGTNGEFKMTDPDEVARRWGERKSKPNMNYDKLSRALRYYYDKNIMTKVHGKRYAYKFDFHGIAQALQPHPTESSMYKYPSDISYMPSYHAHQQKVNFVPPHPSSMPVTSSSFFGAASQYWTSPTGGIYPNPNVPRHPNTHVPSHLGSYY
# How it was run: (§1)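 Each value of binding signal is a hexamer's read frequency for a factor divided by the same hexamer's frequency in the tag-only sample. Barcoded, bead-captured GST fusions of human transcription factors made in yeast were pooled with that sample and incubated with 200 nmole of a random double-stranded 16-mer DNA library in Tris/NaCl/DTT/glycerol buffer at room temperature for 30 min. Washing, 0.1% formaldehyde crosslinking, proximity ligation, PCR and Illumina NextSeq500 sequencing followed.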
# ELK1 = biological target: T2, ELK1 (Homo sapiens, UniProt P19419 1-428); details: protein: recombinant; tags: N-terminal GST; dsDNA, one strand shown
# T2 sequence: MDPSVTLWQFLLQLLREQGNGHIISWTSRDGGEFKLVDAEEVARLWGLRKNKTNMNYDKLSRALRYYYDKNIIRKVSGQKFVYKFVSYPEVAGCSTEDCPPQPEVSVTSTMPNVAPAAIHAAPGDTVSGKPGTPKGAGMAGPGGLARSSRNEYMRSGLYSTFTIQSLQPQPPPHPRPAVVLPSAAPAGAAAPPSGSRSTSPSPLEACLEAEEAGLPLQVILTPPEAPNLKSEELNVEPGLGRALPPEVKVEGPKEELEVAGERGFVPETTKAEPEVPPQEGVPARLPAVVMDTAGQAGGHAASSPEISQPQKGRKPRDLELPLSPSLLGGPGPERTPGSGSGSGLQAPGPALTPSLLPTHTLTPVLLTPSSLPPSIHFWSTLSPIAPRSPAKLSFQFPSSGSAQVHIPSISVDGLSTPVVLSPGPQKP
# How it was run: as §1
# GABPA = biological target: T3, GABPA (Homo sapiens, UniProt Q06546 1-454); details: protein: recombinant; tags: N-terminal GST; dsDNA, one strand shown
# T3 sequence: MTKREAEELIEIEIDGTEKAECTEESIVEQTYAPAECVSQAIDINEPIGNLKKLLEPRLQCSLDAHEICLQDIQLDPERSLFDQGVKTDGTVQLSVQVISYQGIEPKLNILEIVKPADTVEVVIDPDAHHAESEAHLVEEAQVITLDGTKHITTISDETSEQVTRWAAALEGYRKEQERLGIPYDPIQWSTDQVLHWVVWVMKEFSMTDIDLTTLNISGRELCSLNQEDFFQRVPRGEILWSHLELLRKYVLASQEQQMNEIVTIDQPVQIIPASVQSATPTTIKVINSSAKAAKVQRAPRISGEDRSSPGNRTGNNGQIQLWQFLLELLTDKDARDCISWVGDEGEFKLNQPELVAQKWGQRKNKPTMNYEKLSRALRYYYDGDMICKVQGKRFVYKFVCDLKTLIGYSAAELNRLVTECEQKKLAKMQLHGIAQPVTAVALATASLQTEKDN
# How it was run: as §1
# ERG = biological target: T4, ERG (Homo sapiens, UniProt P11308 1-479); details: protein: recombinant; tags: N-terminal GST; dsDNA, one strand shown
# T4 sequence: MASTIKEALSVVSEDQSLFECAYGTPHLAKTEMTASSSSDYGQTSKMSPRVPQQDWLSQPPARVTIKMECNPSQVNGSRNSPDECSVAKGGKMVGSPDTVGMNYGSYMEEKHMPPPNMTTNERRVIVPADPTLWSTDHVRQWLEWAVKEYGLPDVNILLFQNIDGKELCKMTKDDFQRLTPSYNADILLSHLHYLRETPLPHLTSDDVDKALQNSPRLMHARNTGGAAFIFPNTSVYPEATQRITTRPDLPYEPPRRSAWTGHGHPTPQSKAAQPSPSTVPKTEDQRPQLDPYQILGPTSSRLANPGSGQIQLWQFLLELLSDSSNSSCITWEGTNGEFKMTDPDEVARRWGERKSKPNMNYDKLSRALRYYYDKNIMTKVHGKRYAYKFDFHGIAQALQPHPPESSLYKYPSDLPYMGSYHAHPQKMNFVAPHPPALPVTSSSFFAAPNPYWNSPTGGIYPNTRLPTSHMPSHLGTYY
# How it was run: as §1
# ELF1 = ELF1 (Homo sapiens, UniProt P32519 1-619); details: protein: recombinant; tags: N-terminal GST; dsDNA, one strand shown
# Sequence of ELF1 (P32519 whole entry): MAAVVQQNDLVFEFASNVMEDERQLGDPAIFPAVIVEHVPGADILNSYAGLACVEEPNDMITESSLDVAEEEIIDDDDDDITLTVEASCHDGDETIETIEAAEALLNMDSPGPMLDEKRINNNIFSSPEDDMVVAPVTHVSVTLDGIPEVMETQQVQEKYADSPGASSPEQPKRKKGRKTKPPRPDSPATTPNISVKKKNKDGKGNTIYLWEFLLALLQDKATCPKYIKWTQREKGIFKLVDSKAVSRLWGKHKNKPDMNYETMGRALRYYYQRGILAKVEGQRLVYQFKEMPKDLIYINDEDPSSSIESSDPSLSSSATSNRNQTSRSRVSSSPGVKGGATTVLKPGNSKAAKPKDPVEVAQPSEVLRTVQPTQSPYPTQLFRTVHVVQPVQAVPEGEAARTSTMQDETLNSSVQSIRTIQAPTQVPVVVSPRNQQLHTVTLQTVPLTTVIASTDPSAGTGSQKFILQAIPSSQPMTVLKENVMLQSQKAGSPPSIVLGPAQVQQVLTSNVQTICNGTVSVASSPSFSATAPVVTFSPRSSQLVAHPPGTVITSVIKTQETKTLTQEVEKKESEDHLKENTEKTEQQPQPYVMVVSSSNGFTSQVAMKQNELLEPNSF
# How it was run: as §1
# EHF = biological target: T5, EHF (Homo sapiens, UniProt Q9NZC4 1-300); details: protein: recombinant; tags: N-terminal GST; dsDNA, one strand shown
# T5 sequence: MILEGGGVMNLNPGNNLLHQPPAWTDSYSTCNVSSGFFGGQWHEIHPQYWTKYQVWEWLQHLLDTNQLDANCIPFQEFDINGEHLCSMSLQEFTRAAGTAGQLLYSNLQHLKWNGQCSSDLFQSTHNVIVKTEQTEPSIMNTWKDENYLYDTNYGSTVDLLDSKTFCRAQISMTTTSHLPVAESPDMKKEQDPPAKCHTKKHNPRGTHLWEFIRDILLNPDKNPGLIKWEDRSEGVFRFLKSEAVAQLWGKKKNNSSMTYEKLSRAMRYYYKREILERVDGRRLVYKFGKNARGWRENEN
# How it was run: as §1
# SPI1 = SPI1 (Homo sapiens, UniProt P17947 1-270); details: protein: recombinant; tags: N-terminal GST; dsDNA, one strand shown
# How it was run: as §1
# SPIB = SPIB (Homo sapiens, UniProt Q01892 1-262); details: protein: recombinant; tags: N-terminal GST; dsDNA, one strand shown
# Sequence of SPIB (Q01892 whole entry): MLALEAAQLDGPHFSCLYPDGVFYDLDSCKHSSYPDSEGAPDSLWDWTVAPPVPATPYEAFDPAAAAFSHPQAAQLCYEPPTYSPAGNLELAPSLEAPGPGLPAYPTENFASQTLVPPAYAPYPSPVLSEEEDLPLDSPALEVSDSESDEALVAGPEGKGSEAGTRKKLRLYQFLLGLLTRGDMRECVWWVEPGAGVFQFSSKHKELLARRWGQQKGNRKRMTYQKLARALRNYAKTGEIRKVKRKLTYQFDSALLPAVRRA
# How it was run: as §1
# ELK3 = biological target: T6, ELK3 (Homo sapiens, UniProt P41970 1-407); details: protein: recombinant; tags: N-terminal GST; dsDNA, one strand shown
# T6 sequence: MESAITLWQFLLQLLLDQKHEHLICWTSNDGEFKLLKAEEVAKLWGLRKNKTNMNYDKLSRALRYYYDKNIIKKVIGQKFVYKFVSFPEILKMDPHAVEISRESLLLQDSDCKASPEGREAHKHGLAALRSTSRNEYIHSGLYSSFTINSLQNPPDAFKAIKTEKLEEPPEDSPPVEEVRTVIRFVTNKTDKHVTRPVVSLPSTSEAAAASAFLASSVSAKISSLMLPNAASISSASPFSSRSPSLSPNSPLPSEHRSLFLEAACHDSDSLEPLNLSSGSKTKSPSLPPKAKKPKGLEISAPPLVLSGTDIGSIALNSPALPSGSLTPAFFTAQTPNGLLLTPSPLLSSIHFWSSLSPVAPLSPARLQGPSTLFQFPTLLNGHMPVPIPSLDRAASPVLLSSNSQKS
# How it was run: as §1
# FEV = biological target: T7, FEV (Homo sapiens, UniProt Q99581 1-238); details: protein: recombinant; tags: N-terminal GST; dsDNA, one strand shown
# T7 sequence: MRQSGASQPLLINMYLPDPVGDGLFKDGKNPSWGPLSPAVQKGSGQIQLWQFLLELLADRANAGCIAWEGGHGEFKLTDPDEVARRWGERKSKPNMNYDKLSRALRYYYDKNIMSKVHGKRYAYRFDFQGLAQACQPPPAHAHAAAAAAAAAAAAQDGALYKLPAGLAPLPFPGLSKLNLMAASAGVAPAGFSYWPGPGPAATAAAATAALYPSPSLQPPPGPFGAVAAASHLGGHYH
# How it was run: as §1
# ETV5 = ETV5 (Homo sapiens, UniProt P41161 1-510); details: protein: recombinant; tags: N-terminal GST; dsDNA, one strand shown
# Sequence of ETV5 (P41161 whole entry): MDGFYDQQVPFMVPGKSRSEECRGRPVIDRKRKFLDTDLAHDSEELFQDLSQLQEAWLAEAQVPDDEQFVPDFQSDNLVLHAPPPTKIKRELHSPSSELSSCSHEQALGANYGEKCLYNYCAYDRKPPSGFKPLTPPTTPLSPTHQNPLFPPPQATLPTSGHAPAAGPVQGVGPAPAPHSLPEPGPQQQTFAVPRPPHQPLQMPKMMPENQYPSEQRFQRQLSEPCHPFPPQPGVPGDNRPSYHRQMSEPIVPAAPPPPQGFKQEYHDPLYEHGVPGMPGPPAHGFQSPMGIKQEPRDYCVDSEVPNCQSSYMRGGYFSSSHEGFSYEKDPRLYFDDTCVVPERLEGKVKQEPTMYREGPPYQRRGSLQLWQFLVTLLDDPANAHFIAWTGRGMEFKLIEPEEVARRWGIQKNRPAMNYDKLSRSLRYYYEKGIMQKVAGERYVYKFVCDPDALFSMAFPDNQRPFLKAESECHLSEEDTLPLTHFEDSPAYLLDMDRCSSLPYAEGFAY
# How it was run: as §1
# HSF1 = HSF1 (Homo sapiens, UniProt Q00613 1-529); details: protein: recombinant; tags: N-terminal GST; chain copies: 3; dsDNA, one strand shown
# Sequence of HSF1 (Q00613 whole entry): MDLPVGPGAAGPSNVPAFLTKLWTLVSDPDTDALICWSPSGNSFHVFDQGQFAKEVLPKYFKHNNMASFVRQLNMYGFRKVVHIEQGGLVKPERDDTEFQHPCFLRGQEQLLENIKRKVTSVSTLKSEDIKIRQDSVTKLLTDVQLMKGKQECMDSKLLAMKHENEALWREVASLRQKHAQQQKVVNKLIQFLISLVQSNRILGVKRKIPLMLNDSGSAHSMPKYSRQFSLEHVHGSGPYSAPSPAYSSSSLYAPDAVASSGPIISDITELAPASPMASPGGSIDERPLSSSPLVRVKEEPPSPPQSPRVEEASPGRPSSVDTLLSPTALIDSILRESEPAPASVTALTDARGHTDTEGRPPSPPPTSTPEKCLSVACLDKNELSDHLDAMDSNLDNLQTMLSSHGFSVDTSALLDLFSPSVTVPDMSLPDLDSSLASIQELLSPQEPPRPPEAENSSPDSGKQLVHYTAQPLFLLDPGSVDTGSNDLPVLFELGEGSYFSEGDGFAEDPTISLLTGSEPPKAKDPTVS
# How it was run: as §1
# SPIC = biological target: T8, SPIC (Homo sapiens, UniProt Q8N5J4 1-248); details: protein: recombinant; tags: N-terminal GST; dsDNA, one strand shown
# T8 sequence: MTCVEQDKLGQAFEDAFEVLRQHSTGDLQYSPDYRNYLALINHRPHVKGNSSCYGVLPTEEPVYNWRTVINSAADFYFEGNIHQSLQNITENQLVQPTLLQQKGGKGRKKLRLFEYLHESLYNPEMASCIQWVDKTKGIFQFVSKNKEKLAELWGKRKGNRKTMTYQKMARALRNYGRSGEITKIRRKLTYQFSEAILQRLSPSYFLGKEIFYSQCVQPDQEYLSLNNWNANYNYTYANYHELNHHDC
# How it was run: as §1
# ELF4 = ELF4 (Homo sapiens, UniProt Q99607 1-663); details: protein: recombinant; tags: N-terminal GST; dsDNA, one strand shown
# Sequence of ELF4 (Q99607 whole entry): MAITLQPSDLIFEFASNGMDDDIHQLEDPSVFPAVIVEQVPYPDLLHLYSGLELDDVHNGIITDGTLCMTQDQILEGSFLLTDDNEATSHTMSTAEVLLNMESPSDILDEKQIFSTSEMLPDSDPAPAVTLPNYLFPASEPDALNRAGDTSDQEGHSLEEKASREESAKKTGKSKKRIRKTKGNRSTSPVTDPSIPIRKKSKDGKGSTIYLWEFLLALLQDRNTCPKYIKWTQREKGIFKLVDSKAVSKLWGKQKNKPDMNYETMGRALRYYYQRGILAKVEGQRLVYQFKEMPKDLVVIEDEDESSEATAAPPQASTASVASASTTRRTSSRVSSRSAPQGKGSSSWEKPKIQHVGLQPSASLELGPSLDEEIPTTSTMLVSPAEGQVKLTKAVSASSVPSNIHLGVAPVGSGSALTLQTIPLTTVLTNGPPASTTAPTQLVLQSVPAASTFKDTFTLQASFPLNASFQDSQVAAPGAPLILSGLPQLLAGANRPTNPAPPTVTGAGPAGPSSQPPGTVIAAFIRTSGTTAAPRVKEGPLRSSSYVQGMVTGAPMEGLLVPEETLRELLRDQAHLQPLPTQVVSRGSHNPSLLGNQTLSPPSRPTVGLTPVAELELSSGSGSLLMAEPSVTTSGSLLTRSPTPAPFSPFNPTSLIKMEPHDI
# How it was run: as §1
# ELK4 = biological target: T9, ELK4 (Homo sapiens, UniProt P28324-2 1-405); details: protein: recombinant; tags: N-terminal GST; dsDNA, one strand shown
# T9 sequence: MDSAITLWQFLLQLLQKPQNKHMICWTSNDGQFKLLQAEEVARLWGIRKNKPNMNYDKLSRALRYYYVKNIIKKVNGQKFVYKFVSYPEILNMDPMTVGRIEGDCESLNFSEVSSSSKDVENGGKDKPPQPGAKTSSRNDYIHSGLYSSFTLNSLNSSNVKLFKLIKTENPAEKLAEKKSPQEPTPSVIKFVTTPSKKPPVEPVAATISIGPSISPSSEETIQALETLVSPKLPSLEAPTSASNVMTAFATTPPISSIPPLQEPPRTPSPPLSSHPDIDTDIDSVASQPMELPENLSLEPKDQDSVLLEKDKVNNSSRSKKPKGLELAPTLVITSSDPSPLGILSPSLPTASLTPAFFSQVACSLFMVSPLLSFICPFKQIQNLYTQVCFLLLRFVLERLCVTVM
# How it was run: as §1
# ETV2 = biological target: T10, ETV2 (Homo sapiens, UniProt O00321 1-342); details: protein: recombinant; tags: N-terminal GST; dsDNA, one strand shown
# T10 sequence: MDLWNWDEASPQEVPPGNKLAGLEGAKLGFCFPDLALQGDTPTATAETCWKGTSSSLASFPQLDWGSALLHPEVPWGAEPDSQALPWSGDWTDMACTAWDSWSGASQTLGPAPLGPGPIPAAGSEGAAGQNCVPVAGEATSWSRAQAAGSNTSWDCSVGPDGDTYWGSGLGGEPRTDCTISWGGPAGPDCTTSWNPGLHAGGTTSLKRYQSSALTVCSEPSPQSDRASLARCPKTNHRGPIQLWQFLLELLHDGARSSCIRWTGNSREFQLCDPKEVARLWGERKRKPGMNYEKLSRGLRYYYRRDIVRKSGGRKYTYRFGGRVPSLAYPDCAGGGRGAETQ
# How it was run: as §1
# ELF3 = biological target: T11, ELF3 (Homo sapiens, UniProt P78545 1-371); details: protein: recombinant; tags: N-terminal GST; dsDNA, one strand shown
# T11 sequence: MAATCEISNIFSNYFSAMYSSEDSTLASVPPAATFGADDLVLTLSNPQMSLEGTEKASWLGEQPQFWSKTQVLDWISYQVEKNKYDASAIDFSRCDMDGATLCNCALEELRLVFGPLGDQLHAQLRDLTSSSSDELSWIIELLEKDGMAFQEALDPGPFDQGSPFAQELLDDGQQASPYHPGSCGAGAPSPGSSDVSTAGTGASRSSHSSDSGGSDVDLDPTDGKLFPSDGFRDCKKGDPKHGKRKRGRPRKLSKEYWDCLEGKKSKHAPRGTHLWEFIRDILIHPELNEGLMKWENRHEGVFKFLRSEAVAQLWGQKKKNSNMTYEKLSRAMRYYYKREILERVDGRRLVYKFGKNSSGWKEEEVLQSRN
# How it was run: as §1
# CRX = CRX (Homo sapiens, UniProt O43186 1-299); details: protein: recombinant; tags: N-terminal GST; dsDNA, one strand shown
# Sequence of CRX (O43186 whole entry): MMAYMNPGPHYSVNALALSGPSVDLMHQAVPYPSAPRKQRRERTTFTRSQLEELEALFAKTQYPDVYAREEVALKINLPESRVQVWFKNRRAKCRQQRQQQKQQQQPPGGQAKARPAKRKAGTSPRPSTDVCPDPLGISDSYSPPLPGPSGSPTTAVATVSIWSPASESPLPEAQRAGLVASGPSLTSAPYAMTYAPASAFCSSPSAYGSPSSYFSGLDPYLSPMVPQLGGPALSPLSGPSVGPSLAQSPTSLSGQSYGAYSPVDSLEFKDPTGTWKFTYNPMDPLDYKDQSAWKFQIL
# How it was run: as §1
# ETV1 = ETV1 (Homo sapiens, UniProt P50549 1-477); details: protein: recombinant; tags: N-terminal GST; dsDNA, one strand shown
# Sequence of ETV1 (P50549 whole entry): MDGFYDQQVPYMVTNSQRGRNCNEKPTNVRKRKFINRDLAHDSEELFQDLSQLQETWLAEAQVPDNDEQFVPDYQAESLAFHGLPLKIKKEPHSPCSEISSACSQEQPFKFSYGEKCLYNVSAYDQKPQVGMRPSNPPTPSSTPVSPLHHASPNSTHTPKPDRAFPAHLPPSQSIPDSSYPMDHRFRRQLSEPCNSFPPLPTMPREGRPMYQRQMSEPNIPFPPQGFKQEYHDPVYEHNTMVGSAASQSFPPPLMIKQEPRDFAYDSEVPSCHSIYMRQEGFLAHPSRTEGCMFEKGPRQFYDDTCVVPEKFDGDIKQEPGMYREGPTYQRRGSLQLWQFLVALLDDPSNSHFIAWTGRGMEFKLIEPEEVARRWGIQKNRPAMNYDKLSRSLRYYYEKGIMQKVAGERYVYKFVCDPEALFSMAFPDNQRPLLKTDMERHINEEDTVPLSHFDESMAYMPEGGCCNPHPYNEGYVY
# How it was run: as §1
sequence,measurement,setting,value
TCTATT,binding signal,FLI1,"1.33 fold enrichment (6-mer frequency, TF over GST control)"
same,binding signal,ELK1,"1.3 fold enrichment (6-mer frequency, TF over GST control)"
same,binding signal,GABPA,"1.18 fold enrichment (6-mer frequency, TF over GST control)"
same,binding signal,ERG,"1.25 fold enrichment (6-mer frequency, TF over GST control)"
same,binding signal,ELF1,"1.29 fold enrichment (6-mer frequency, TF over GST control)"
same,binding signal,EHF,"1.28 fold enrichment (6-mer frequency, TF over GST control)"
same,binding signal,SPI1,"1.28 fold enrichment (6-mer frequency, TF over GST control)"
same,binding signal,SPIB,"1.28 fold enrichment (6-mer frequency, TF over GST control)"
same,binding signal,ELK3,"1.18 fold enrichment (6-mer frequency, TF over GST control)"
same,binding signal,FEV,"1.22 fold enrichment (6-mer frequency, TF over GST control)"
same,binding signal,ETV5,"1.3 fold enrichment (6-mer frequency, TF over GST control)"
same,binding signal,HSF1,"1.43 fold enrichment (6-mer frequency, TF over GST control)"
same,binding signal,SPIC,"1.57 fold enrichment (6-mer frequency, TF over GST control)"
same,binding signal,ELF4,"1.27 fold enrichment (6-mer frequency, TF over GST control)"
same,binding signal,ELK4,"1.25 fold enrichment (6-mer frequency, TF over GST control)"
same,binding signal,ETV2,"1.16 fold enrichment (6-mer frequency, TF over GST control)"
same,binding signal,ELF3,"1.35 fold enrichment (6-mer frequency, TF over GST control)"
same,binding signal,CRX,"1.37 fold enrichment (6-mer frequency, TF over GST control)"
same,binding signal,ETV1,"1.25 fold enrichment (6-mer frequency, TF over GST control)"
